Screens: PubChem BioAssay, National Center for Advancing Translational Sciences (NCATS)
GPT2 inh = GPT2 alanine aminotransferase inhibition; Potency, µM (series often up to 57.7 µM), usual class: inhibitors; Q8TD30; Recombinant GPT2, coupled pyruvate oxidase/HRP Amplex Red fluorescence; 100,000 compounds, 0.25% hits; also: nearly all actives have a fitted effect of over 60% in size
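Fluorescence read-out: pyruvate from GPT2 turnover coupled to pyruvate oxidase, HRP and Amplex Red (0.2mM ThPP, 0.2U/mL PO and HRP, 50uM Amplex final). Substrates 250uM a-KG, 2mM L-alanine; enzyme 10ng/uL; 30 min RT.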
HEK cytotox = HEK 293 cell cytotoxicity. HEK 293 viability, ATP luminescence (CellTiter-Glo), 48-72 h. Potency, µM (series often up to 115 µM), usual class: inhibitors. 94,000 compounds, 6.6% hits; also: nearly all actives have a fitted effect of over 60% in size
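ATP-coupled CellTiter-Glo luminescence served as viability read-out, recorded 10 min after reagent addition at room temperature. HEK 293 cells, 250 cells/well, had been incubated with pintool-transferred compound for 48 or 72 hr at 37 degree Celsius.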
NPR1 antag = antagonists of human natriuretic peptide receptor Npr1. P16066. HEK293 hNpr1 GloSensor cGMP, ANP-stimulated luminescence. Potency, µM (series often up to 46.3 µM), actives largely listed as inhibitors. 76,000 compounds, 1.6% hits. AID 1347048; calls by dose curve; also: nearly all actives have a fitted effect of over 60% in size
Target sequence (P16066 whole entry, looked up): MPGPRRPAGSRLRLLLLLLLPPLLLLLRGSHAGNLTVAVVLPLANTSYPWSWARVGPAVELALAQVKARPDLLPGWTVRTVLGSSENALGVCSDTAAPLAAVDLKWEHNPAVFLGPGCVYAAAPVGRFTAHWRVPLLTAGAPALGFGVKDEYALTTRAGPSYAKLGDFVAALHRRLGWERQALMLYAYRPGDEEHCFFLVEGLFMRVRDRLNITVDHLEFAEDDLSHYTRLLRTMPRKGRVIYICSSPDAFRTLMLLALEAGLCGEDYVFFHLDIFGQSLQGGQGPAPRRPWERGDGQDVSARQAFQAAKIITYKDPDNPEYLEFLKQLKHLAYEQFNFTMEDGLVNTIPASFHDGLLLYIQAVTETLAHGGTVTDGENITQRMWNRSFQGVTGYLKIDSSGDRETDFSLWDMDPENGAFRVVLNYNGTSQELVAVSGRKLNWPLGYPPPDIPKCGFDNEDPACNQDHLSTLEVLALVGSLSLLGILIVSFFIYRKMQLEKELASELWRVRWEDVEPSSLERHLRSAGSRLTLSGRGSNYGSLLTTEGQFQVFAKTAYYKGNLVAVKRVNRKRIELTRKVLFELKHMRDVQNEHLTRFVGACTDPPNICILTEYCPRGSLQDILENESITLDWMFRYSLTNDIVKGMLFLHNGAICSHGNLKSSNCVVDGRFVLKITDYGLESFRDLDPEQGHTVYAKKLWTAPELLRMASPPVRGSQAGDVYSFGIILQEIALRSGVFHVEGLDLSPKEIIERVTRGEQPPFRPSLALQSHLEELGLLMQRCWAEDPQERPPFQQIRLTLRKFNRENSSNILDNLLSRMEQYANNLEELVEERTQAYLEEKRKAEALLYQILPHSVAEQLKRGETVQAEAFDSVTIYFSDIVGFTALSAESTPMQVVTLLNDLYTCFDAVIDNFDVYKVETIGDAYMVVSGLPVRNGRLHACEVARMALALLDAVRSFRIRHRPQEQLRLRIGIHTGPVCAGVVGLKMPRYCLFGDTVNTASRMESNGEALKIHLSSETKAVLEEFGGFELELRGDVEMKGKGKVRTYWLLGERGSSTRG
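HEK293 cells stably expressing human Npr1 and cGMP GloSensor pGS-40F, loaded 2 h with 2% GloSensor reagent, given compound 30 min at room temperature. Luminescence read before and 20 min after 0.1 nM hNppA.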
Luciferase inh = inhibitors of firefly (Photinus pyralis) luciferase. P08659. purified P. pyralis luciferase, luminescence, biochemical. Potency, µM (titrated, usually from 115 µM), most hits filed as inhibitors. 76,000 compounds, 2.5% hits. AID 1347043; also: nearly all actives have a fitted effect of over 65% in size
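Cell-free enzyme assay, 10nM P. pyralis luciferase, luciferin and ATP each at 10uM. Inhibition profiled over a 6-point titration, read as luminescence.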
3T3 cytotox = kills NIH 3T3 cells. AID 1345082. 94,000 compounds, 4.3% hits. NIH 3T3 viability, CellTiter-Glo ATP luminescence, 48-72 h. Potency, µM (series often up to 96.7 µM), usual class: inhibitors; also: nearly all actives have a fitted effect of over 55% in size
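Cells were seeded at 400 per well, treated with pin-transferred compound, and kept 48 or 72 hr at 37 °C before CellTiter-Glo addition and luminescence imaging of cellular ATP.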
Of the large screens only hits and unclear results are named; the others gave an inactive call. Sampled rows, rich in hits. Any-hit rate of the full collection: about 10%. Unless noted, calls follow the shape of the dose curve; as a rule, active = well fitted curve in the direction sought with a large enough effect; inconclusive = small, poorly fitted or top-dose-only effect, or another doubt; inactive = no such curve, though single readings can be large; an effect the other way counts as inactive or inconclusive.

c1cc(-c2cc(-c3ccncc3)c3cncn3c2)cc(N2CCOCC2)c1	HEK cytotox inconclusive, 3T3 cytotox 22.4µM
Cc1noc(-c2cn(C3CCN(C(=O)c4ccc(F)cc4Cl)C3)nn2)n1 (stereo not drawn)	none
COc1cccc(CNC(=O)c2cc(-c3ccc(F)cc3)nc3c2cnn3C)c1	HEK cytotox 28µM, 3T3 cytotox inconclusive (no result: NPR1 antag, Luciferase inh)
FC(F)(F)c1cccc(-c2cc(-c3ccncc3)c3cncn3c2)c1	GPT2 inh inconclusive, HEK cytotox inconclusive, 3T3 cytotox 35.5µM
CC(=O)NC[C@H]1Cn2cc(-c3ccccc3)nc2CO1	Luciferase inh inconclusive
CC(=O)Nc1cccc(-c2cc3c(ccn3CC3CCN(C)CC3)c(N3CCOCC3)n2)c1	3T3 cytotox inconclusive
Oc1ccccc1CN1CCOC[C@H]1c1ncc(-c2ccc(F)cc2F)[nH]1	HEK cytotox 79µM, 3T3 cytotox inconclusive
CCn1ccnc1CN(C)Cc1cn(C)nc1-c1ccc(Oc2ccccc2)cc1	HEK cytotox 40µM, 3T3 cytotox inconclusive
CC(=O)NCCc1c[nH]c2ccc(O)cc12	GPT2 inh 3.16µM (no result: HEK cytotox, NPR1 antag, Luciferase inh, 3T3 cytotox)
CC(C)(C#N)c1ccc(-c2cc(CO)ccn2)cc1	GPT2 inh inconclusive, HEK cytotox inconclusive, Luciferase inh 31.6µM, 3T3 cytotox inconclusive
Cc1nn2c(c1-c1ccccc1C(C)C)N(C(=O)Cc1ccc(O)cc1)CCC2	HEK cytotox inconclusive, 3T3 cytotox inconclusive
CC(=O)N1CCC(N2CCC(Cc3ccc(CCC(=O)N(C)C)cc3)CC2)CC1	none (no result: NPR1 antag, Luciferase inh)
O=S(=O)(c1ccc(Cl)cc1)c1nnn2c1nc(NCc1ccc(F)cc1)c1ccccc12	HEK cytotox inconclusive, 3T3 cytotox 31.6µM (no result: NPR1 antag, Luciferase inh)
Cc1cc(=O)n(CC(=O)Nc2ccc(C)c(C)c2)c(N2CCC(C)CC2)n1	HEK cytotox inconclusive, 3T3 cytotox inconclusive
O=C1c2cc(N3CCOCC3)nc(-c3ccc(F)cc3)c2CN1CC1CC1	HEK cytotox 100µM, 3T3 cytotox inconclusive
COC(=O)CC(NC(=O)Nc1cccn2nc(C)nc12)c1ccccc1 (stereo not drawn)	none
CCn1ncc(CN2C[C@@H](COCC3CC3)[C@H](c3ccccn3)C2)c1C	HEK cytotox inconclusive
FC(F)(F)c1ccc(CN2CC[C@H](c3nc4ccccc4[nH]3)C2)cc1	HEK cytotox 35µM, NPR1 antag inconclusive, 3T3 cytotox 28µM
CCn1cc(S(=O)(=O)N2CCC[C@H](n3c(=O)n(CC4CC4)c4cccnc43)C2)cn1	HEK cytotox 40µM
O=C(c1cccs1)N1Cc2[nH]cnc2C[C@H]1c1nc(-c2ccc3ccccc3c2)no1	Luciferase inh 28µM, 3T3 cytotox inconclusive
O=C(NCc1cc(F)cc(F)c1)C1CCN(C(=O)c2ncn3c2COC(c2ccc(F)cc2)C3)CC1 (stereo not drawn)	Luciferase inh inconclusive
Cc1n[nH]c(C)c1CCCN(C)c1cc(C2CC(N)C2)nc(N)n1 (stereo not drawn)	HEK cytotox inconclusive, 3T3 cytotox inconclusive
COc1ccc2nc(NC(=O)Nc3ccccc3)sc2c1	none (no result: HEK cytotox, NPR1 antag, Luciferase inh, 3T3 cytotox)
Cc1ncccc1C(=O)N1CCC(Oc2cnc3c(ccn3-c3cncnc3)c2)CC1	3T3 cytotox 70.8µM
Cc1ccc(-c2cn3cc(C(=O)NCC(F)(F)F)nc3s2)cc1	HEK cytotox inconclusive, 3T3 cytotox inconclusive (no result: NPR1 antag, Luciferase inh)
COc1ccc([C@H]2C[C@@H](O)[C@@H](O)[C@@H]2NC(=O)Nc2ccc(C(F)(F)F)cc2)cc1	HEK cytotox inconclusive, NPR1 antag inconclusive, 3T3 cytotox 25µM
CC1(COc2ccccc2)COc2ccc(C(=O)NCCOc3ccccc3)cc2N1 (stereo not drawn)	HEK cytotox 79µM, NPR1 antag inconclusive, 3T3 cytotox inconclusive
Cc1ccc(-c2ccc3nnc(CNC(=O)c4ccccc4C)n3n2)cc1C	none
O=C1c2cnc(-c3ccc(CO)cc3)nc2OCCN1Cc1ccc(F)cc1F	HEK cytotox 89µM, Luciferase inh inconclusive, 3T3 cytotox inconclusive
CC(=O)NC1(C)CN(c2ccc(OC(F)(F)F)cc2)C1	HEK cytotox inconclusive, 3T3 cytotox inconclusive
